Only a sample is shown.
aSyn 5UTR act: Activators working through SNCA 5'UTR binding (MLPCN). alpha-synuclein 5'UTR reporter, activators screen. hit rate 7.1% among 300,000. activity score, % (tested at 7.5 µM), hits read low; in the data active = activity score below about -60%
Each line names hits and unclear results; the compound was inactive in the other large screens.

Cc1ccc(N(C(=O)Nc2ccccc2)C2=NCC(C)S2)cc1 (centres undefined)	aSyn 5UTR act -62
O=[N+]([O-])c1cc(/C=N/N/C(=N/c2ccccn2)c2ccccn2)ccc1O	aSyn 5UTR act -91
CCC(=O)n1nc(-c2ccc(OC)cc2)nc1NCc1cccs1	aSyn 5UTR act -102.4
COc1cc(/C=C/c2nc3ccccc3c(=O)[nH]2)ccc1OC(F)F	aSyn 5UTR act -195
Oc1ccc(N=Nc2ccc(Br)cc2)c(O)c1	aSyn 5UTR act -226
COc1ccc(NC(=O)C2C(=O)N(CCO)C3(C)CC2c2ccccc2O3)cc1 (centres undefined)	aSyn 5UTR act -103.0
Cc1cccc(NC(=O)c2cc(-c3cc(C)ccc3O)n[nH]2)c1	aSyn 5UTR act -227
Cc1ccc(NC(=O)c2ccc(NCCN)c([N+](=O)[O-])c2)cc1Cl	aSyn 5UTR act -85
O=C(CCc1nc2ccccc2s1)c1ccccc1	aSyn 5UTR act -84.6
O=C(CSc1ccc(-c2ccccc2)nn1)Nc1ccc2c(c1)OCCO2	aSyn 5UTR act -148.2
Nc1[nH]n(-c2ccccc2)c(=O)c1N=Nc1ccccc1	aSyn 5UTR act -138.2
COc1ccc(-c2csc(NC(=O)COC(=O)c3ccco3)n2)cc1	aSyn 5UTR act -140
O=C(NC(=S)Nc1nc2ccccc2s1)c1cccs1	aSyn 5UTR act -136.1
COc1cccc(OCc2cc(C(=O)N3CCCC3c3ccccn3)no2)c1 (centres undefined)	aSyn 5UTR act -84.3
CCOC(=O)c1sc(=NC(=O)c2ccc(OC)c(OC)c2)n(C)c1C	aSyn 5UTR act -69
O=c1cc(CNc2cc(C(F)(F)F)cc(C(F)(F)F)c2)nc2sccn12	none
Cc1ccc(C2Nc3ccc4ccccc4c3C3=C2C(=O)CC(C)(C)C3)o1 (centres undefined)	aSyn 5UTR act -73
O=c1c2ccccc2nc2c3ccccc3cnn12	aSyn 5UTR act -172
c1ccc(-c2noc(CC3CCCCC3)n2)nc1	aSyn 5UTR act -68.9
c1ccc2c(c1)[nH]c1c3ccccc3sc21	aSyn 5UTR act -138
Cc1ccc(NC(=O)C(=O)c2c[nH]c3ccccc23)cc1	aSyn 5UTR act -169.4
CCc1ccc(NC(=O)C2C3/C=C\CCCCC32)cc1 (centres undefined)	aSyn 5UTR act -164.6
COc1ccc2c(c1OC)C(=O)N(c1cccc(C)c1)C2	aSyn 5UTR act -114
O=C(NNC(=O)c1ccccc1Br)c1cccc(Cl)c1	aSyn 5UTR act -92
CCC(C)NC(=O)c1cc(-c2ccc(OC)cc2)on1 (centres undefined)	aSyn 5UTR act -118
CC(C)Nc1nnc(SCC(=O)Nc2ccc3c(c2)C(=O)c2ccccc2C3=O)s1	aSyn 5UTR act -184
CN(C)S(=O)(=O)c1cccc(C(=O)N=C2N=C3C=CC(Cl)=CN3Cc3ccccc32)c1	aSyn 5UTR act -105.3
N#C/C(=C\c1cccs1)c1nc2ccccc2[nH]1	aSyn 5UTR act -256.1
O=C(/C=C/c1ccco1)Nc1ccc(Oc2ccc(Cl)cc2)cc1	aSyn 5UTR act -203
COC(=O)C1=C(C)Nc2ccc(C)cc2S1	aSyn 5UTR act -63.7
CC(=O)Nc1cc(C)nn1-c1nc2ccccc2s1	aSyn 5UTR act -178
O=C(NCCN1C(=O)C2C3C=CC(C3)C2C1=O)Nc1ccc(Br)cc1 (centres undefined)	aSyn 5UTR act -144
N#C/C(=N\Nc1ccc(Cl)c(Cl)c1)C(=O)C1CC1	aSyn 5UTR act -97
Nc1nonc1-n1nnc(C(=O)N/N=C/c2ccc(OCc3ccccc3F)cc2)c1CN1CCCCC1	aSyn 5UTR act -111
COc1ccc(/C=N/NC(=O)c2cccnc2)cc1COc1ccc([N+](=O)[O-])c(C)c1	none
c1ccc2sc(-c3ccncc3)nc2c1	aSyn 5UTR act -111
Fc1ccccc1CSc1nnc(-c2ccccc2)o1	aSyn 5UTR act -152
COC(=O)c1c(-c2cccnc2)csc1NC(=O)c1cc(C)on1	aSyn 5UTR act -231.2
CN(CC(=O)Nc1nc2ccccc2s1)S(=O)(=O)c1ccccc1	aSyn 5UTR act -83
C=CC(C)N1C(=O)S/C(=C\c2ccc(N3CCOCC3)cc2C)C1=O (centres undefined)	aSyn 5UTR act -120
CC1CCCN(c2ccc(C(=O)NCc3cccs3)cn2)C1 (centres undefined)	aSyn 5UTR act -85
N#C/C(=C\c1ccccc1[N+](=O)[O-])c1nc(C2CC2)cs1	aSyn 5UTR act -264
Cc1c(Cl)cccc1N=c1c([N+](=O)[O-])nn(-c2ccccc2)n1O	aSyn 5UTR act -140.7
CC(=O)c1cccc(NC(=O)c2sc(Cl)nc2C)c1	aSyn 5UTR act -65.4
O=C(Nc1ccc(F)cc1F)c1cc2n(n1)C(C(F)(F)F)C1CCCCC1N2 (centres undefined)	aSyn 5UTR act -69
O=c1oc2cc(O)ccc2cc1-c1ccccc1	aSyn 5UTR act -147
COCCNC(=S)N1CCC(C(=O)c2ccc3c(c2)OCCO3)CC1	aSyn 5UTR act -75
COc1ccc(C2C=C(c3ccccc3)Nc3nnnn32)cc1 (centres undefined)	aSyn 5UTR act -167.9
COc1ccc(C(=O)CN2C(=O)c3ccccc3S2(=O)=O)cc1	none
COc1ccc(-n2c(SC(C)C(=O)Nc3ncc(Cl)cc3Cl)nc3ccccc32)cc1 (centres undefined)	none
Clc1ccc(Br)cc1-c1nc(-c2ccncc2)no1	aSyn 5UTR act -188
CC(C)c1ccc(NC(=S)NNC(=O)c2cccs2)cc1	aSyn 5UTR act -95.3
O=C(Nc1ccc(F)cc1)Nc1nnc(-c2ccco2)s1	aSyn 5UTR act -99.6
Cc1csc(-c2coc3cc(O)cc(C)c3c2=O)n1	aSyn 5UTR act -207
O=Cc1cc(N=Nc2ccccc2Cl)ccc1O	aSyn 5UTR act -111.5
CN1C(=O)/C(=C/C=C2\SCCN2C)N(C)C1=S	aSyn 5UTR act -177
Oc1ccccc1CNc1cnc2ccccc2c1	aSyn 5UTR act -260
O=C(NCCSc1ccccc1)c1cccnc1	aSyn 5UTR act -100
COc1ccccc1C(=O)Nc1nnc(-c2ccccc2)s1	aSyn 5UTR act -153
O=C(/C=C/c1ccco1)Nc1cccnc1	aSyn 5UTR act -122
COc1ccc(-n2ncc3c(NCCN4CCOCC4)ncnc32)cc1	aSyn 5UTR act -69
Cc1nn(C)cc1/C=C/C(=O)c1ccccc1	aSyn 5UTR act -110
O=C(NCc1cccnc1)/C(=C/c1ccc(-c2cccc(Cl)c2)o1)S(=O)(=O)c1ccccc1	aSyn 5UTR act -193
COc1ccccc1OCCNC(=O)c1ccc2c(c1)OCCO2	aSyn 5UTR act -68
Cc1ccc(C(=O)c2cc([N+](=O)[O-])ccc2N2CCCCC2)cc1	none
Cc1cnc(C(=O)Nc2ccc(F)c(F)c2)cn1	aSyn 5UTR act -133
COc1cc(/C=C(\C#N)c2nc3c(s2)CCCC3)ccc1O	aSyn 5UTR act -158
O=[N+]([O-])c1cccc(/C=C/c2ccc3cccc(O)c3n2)c1	aSyn 5UTR act -82
Cc1ccc(Nc2ncnc3nc[nH]c23)cc1Cl	aSyn 5UTR act -146
CCn1c(-c2cccnc2Cl)nc2cc(Cl)c(Cl)cc21	aSyn 5UTR act -119
Cc1ccc(C(=O)/C=C/c2cn(CN3CCN(C)CC3)c3ccccc23)cc1	aSyn 5UTR act -231.2
CC(=O)C(Sc1nc(N2CCOCC2)nc(N2CCOCC2)n1)C(=O)Nc1ccccc1 (centres undefined)	aSyn 5UTR act -66
Clc1ccccc1-c1csc(Nc2cccnc2)n1	aSyn 5UTR act -71.5
CSc1cccc(NC(=O)/C=C/c2ccco2)c1	aSyn 5UTR act -178

Screening data from PubChem.
